IL1B secr inh = qHTS for Inhibitors of Inflammasome Signaling: IL-1-beta AlphaLISA Primary Screen; activity change, % at 57.5 µM; AID 743279, 2014; 360,000 tested, 4.7% active; THP-1 LPS/ATP IL-1B secretion, AlphaLISA, 16 h; hits give low values; in the data active means activity change below about -50%; inconclusive means mostly about -30% to -49%
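Secreted IL-1B measured by AlphaLISA bead assay after 16 h compound exposure of THP-1 cells; compounds (final up to 57.5 uM) added 1 h before LPS (250 ng/mL) and ATP (1.25 mM) stimulation; lower signal means less secretion.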
TDP1 cell CPT = qHTS for Inhibitors of human tyrosyl-DNA phosphodiesterase 1 (TDP1): qHTS in cells in presence of CPT. AID 686979, 2013. chicken DT40 Tdp1-/-;hTDP1 cells + 20 nM CPT, ATP luminescence, 48 h. 420,000 tested, 12% active. Potency, µM (series often up to 46.2 µM), inactives show at the highest dose activity change, negative = growth inhibition, usual class: inhibitors; further: potency means the concentration at half of the fitted maximal effect; nearly all actives have a fitted effect of over 55% in size
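Chicken DT40 Tdp1-/- cells stably complemented with human TDP1 were seeded at 400 cells/well in medium containing 20 nM camptothecin, exposed to pin-transferred compounds, and grown at 37 °C for at least 48 hr. Viability was read as ATP luminescence.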
DT40 TDP1 no CPT = qHTS for Inhibitors of human tyrosyl-DNA phosphodiesterase 1 (TDP1): qHTS in cells in absence of CPT; 420,000 tested, 15% active; AID 686978, 2013; Potency, µM (highest dose often 46.2 µM), for inactives: at the highest dose activity change, negative = growth inhibition, usual class: inhibitors; DT40 Tdp1-/- hTDP1 cells, no CPT, ATP luminescence, 48 h; further: potency means the concentration at half of the fitted maximal effect; nearly all actives have a fitted effect of over 55% in size
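No-CPT arm: Tdp1-/-;hTDP1 DT40 cells (400/well) plus compounds, incubated ≥48 hr at 37 °C. Readout CellTiter-Glo luminescence.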
HT1080-NT tox = qHTS for induction of synthetic lethality in tumor cells producing 2HG: qHTS for the HT-1080-NT fibrosarcoma cell line. HT-1080-NT fibrosarcoma viability, CellTiter-Glo ATP luminescence, 48 h. Potency, µM (titrated, usually from 46.1 µM), without a hit: top-dose activity, negative = less viability, usual class: cytotoxic. 360,000 tested, 1.6% active. AID 686970, 2013;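 further: NT is the 2HG producing partner of a matched IDH1 knockdown line; potency means the concentration at half of the fitted maximal effect; 0% = DMSO-treated cells and -100% = media-only wells without cells; nearly all actives have a fitted effect of over 55% in size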
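A 48-hour cytotoxicity screen used HT-1080-NT cells plated 2 hours before compound delivery. ATP-based CellTiter-Glo luminescence measured viability, normalized to DMSO and no-cell controls.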
HT1080 IDH1KD tx = qHTS for induction of synthetic lethality in tumor cells producing 2HG: qHTS for the HT-1080-IDH1KD cell line. Potency, µM (titrated, usually from 46.1 µM), for the others: top-dose activity, negative = toxicity, usual class: cytotoxic. HT-1080 IDH1 knockdown viability, ATP luminescence, 48 h. AID 686971, 2013. 360,000 tested, 2% active;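 further: potency means the concentration at half of the fitted maximal effect; 0% = DMSO wells and -100% = cell-free medium wells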
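Assay cells: HT-1080 with IDH1 knockdown, 750 per well, RPMI/5% FBS. Exposure: 48 h at 37 °C following 2 h pre-incubation. Read: CellTiter-Glo luminescence; fitted concentration-response, curve class assigned.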
ELG1 repair inh = qHTS screen for small molecules that inhibit ELG1-dependent DNA repair in human embryonic kidney (HEK293T) cells expressing luciferase-tagged ELG1. HEK293T ELG1-luciferase reporter, luminescence, 16 h; DNA damage induced by 5-fluorouridine. 330,000 tested, 2.3% active. AID 504467, 2011. Potency, µM (series often up to 46.1 µM), inactives show at the highest dose activity change, negative = inhibition, usual class: inhibitors; further: potency means the concentration at half of the fitted maximal effect; nearly all actives have a fitted effect of over 55% in size
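Quantitative HTS, concentration-response format. 2,000 cells/well co-treated with 5-fluorouridine and compound, 16 hr in 5% CO2 at 37 °C; ONE-Glo luminescence read after 30 min.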
ELG1 FLuc counter = qHTS screen for small molecules that inhibit ELG1-dependent DNA repair: Hit Confirmation in Cell-Based Luciferin Assay | cell-free firefly luciferase luminescence counter-screen, ViewLux | 350 tested, 3% active | Potency, µM (titrated, usually from 46.1 µM), inactives show top-dose activity change, negative = inhibition, actives largely listed as inhibitors | AID 624247, 2012 | shares compounds with ELG1 repair inh; further: potency means the concentration at half of the fitted maximal effect
ELG1-Luc inh = HTS assay for small molecules that inhibit ELG1-dependent DNA repair in human embryonic kidney (HEK293T) cells expressing luciferase-tagged ELG1: Hit Confirmation. Potency, µM (doses to about 46.1 µM), without a hit: at the highest dose activity change, negative = inhibition, most hits filed as inhibitors. HEK293T ELG1-luciferase levels, luminescence; cells co-treated with 5-fluorouridine. 670 tested, 68% active. shares compounds with ELG1 repair inh. AID 624248, 2012; further: potency means the concentration at half of the fitted maximal effect; nearly all actives have a fitted effect of over 55% in size
Target sequence (Q96QE3 whole entry, looked up): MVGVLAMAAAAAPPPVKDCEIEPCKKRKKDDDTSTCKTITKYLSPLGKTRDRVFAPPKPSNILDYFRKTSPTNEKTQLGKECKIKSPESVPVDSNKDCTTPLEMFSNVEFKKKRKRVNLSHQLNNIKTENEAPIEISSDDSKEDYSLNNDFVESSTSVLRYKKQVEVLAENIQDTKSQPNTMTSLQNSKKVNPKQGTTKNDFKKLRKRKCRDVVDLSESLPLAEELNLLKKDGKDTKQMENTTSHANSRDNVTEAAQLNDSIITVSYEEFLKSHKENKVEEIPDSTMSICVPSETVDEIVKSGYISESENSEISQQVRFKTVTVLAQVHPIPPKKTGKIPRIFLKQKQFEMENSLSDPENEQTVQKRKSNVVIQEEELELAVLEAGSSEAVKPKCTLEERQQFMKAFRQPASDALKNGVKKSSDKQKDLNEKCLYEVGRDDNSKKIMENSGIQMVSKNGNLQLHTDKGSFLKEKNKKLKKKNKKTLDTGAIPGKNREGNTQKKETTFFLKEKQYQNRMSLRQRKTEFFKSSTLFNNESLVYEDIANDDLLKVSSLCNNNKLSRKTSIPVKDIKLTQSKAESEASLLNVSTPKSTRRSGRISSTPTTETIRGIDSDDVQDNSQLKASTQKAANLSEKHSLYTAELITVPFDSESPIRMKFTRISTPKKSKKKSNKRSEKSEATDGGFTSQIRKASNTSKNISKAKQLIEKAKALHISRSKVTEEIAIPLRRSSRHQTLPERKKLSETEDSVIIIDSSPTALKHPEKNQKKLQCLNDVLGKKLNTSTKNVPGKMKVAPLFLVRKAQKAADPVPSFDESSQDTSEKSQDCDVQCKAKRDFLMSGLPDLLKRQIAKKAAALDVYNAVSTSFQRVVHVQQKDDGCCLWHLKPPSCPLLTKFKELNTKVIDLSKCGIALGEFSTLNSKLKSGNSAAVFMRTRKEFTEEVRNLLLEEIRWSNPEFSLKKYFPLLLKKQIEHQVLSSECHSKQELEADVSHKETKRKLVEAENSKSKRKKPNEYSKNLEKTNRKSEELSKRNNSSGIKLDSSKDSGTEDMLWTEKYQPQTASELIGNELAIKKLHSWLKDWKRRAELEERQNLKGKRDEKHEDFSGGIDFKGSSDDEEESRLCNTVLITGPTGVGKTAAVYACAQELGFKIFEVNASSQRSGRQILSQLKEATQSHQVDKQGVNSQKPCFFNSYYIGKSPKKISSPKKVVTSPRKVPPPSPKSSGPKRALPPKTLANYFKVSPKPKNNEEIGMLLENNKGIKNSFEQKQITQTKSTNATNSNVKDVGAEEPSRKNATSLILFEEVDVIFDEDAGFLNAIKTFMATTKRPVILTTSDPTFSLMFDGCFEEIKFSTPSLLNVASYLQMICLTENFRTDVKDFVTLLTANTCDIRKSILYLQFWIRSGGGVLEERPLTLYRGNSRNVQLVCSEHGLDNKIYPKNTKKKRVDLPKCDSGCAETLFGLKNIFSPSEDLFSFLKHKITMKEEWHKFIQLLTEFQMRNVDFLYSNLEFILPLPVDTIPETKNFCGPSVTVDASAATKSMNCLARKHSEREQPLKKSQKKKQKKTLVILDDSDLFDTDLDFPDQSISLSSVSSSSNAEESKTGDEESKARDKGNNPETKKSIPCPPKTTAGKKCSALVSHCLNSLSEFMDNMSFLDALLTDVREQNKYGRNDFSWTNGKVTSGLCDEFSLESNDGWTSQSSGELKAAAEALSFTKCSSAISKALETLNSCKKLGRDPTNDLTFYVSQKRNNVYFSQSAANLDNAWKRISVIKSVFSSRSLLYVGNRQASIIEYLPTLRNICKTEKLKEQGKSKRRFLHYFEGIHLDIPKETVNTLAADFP
ELG1-Luc MMS = MMS-stimulated human ELG1 repair inhibition, confirmed. shares compounds with ELG1 repair inh. HEK293T luciferase-tagged ELG1 level, MMS stimulated. Potency, µM (highest dose often 46.1 µM), for the others: at the highest dose activity change, negative = inhibition, actives largely listed as inhibitors. 670 tested, 53% active. AID 624249; further: potency means the concentration at half of the fitted maximal effect; nearly all actives have a fitted effect of over 60% in size
ELG1 5FU viab = qHTS screen for small molecules that inhibit ELG1-dependent DNA repair: Hit Confirmation with 5FU Viability | shares compounds with ELG1 repair inh | cell viability with 5-FU, ELG1-dependent repair | Potency, µM (series often up to 46.1 µM), without a hit: at the top dose activity change, negative = viability loss, most hits filed as cytotoxic | 670 tested, under 10 active;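 further: ELG1-luc HEK293T cells cotreated with 5-fluorouridine at 10 µM final; potency means the concentration at half of the fitted maximal effect; viability measured 16 h after compound addition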
ELG1 MMS viab = qHTS screen for small molecules that inhibit ELG1-dependent DNA repair: Hit Confirmation with MMS Viability | shares compounds with ELG1 repair inh | Cell viability with MMS, ELG1-dependent DNA repair | Potency, µM (doses to about 46.1 µM), for inactives: top-dose activity change, negative = viability loss, most hits filed as cytotoxic | 670 tested, 33% active;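 further: ELG1-luc HEK293T cells co-treated with 10 µM MMS; potency means the concentration at half of the fitted maximal effect; viability read 16 h after compound addition; nearly all actives have a fitted effect of over 60% in size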
Cell viab unstim = qHTS screen for small molecules that inhibit ELG1-dependent DNA repair: Hit Confirmation with Unstimulated Viability Assay. shares compounds with ELG1 repair inh. cell viability counter-screen, unstimulated, luminescence. Potency, µM (titrated, usually from 45.9 µM), for inactives: at the highest dose activity change, negative = loss of viability, actives largely listed as cytotoxic. 900 tested, 8% active;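 further: potency means the concentration at half of the fitted maximal effect; compound exposure lasted 16 hours before reading; nearly all actives have a fitted effect of over 55% in size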
FLuc enzyme = qHTS screen for small molecules that inhibit ELG1-dependent DNA repair: Hit Confirmation in Biochemical Luciferin Assay. shares compounds with ELG1 repair inh. purified firefly luciferase, luminescence counter-screen. Potency, µM (series often up to 57.5 µM), without a hit: at the highest dose activity, negative = inhibition, usual class: inhibitors. 350 tested, 10% active; further: potency means the concentration at half of the fitted maximal effect
* hit, by the source's call; i = inactive; ? = inconclusive; · = no result given; [ ] = remark or other dose. This is a sample that favours compounds with a hit; in the whole collection about 19% have one here. Unless noted, the call rests on the fitted dose curve; in most records, active means well fitted curve in the direction sought with a large enough effect; inconclusive means small, poorly fitted or top-dose-only effect, or another doubt; inactive means no such curve, though single readings can be large; an effect the other way counts as inactive or inconclusive. Unless noted, on the % scale 0 is the no-effect control and ±100 the full control effect.

SMILES	IL1B secr inh	TDP1 cell CPT	DT40 TDP1 no CPT	HT1080-NT tox	HT1080 IDH1KD tx	ELG1 repair inh	ELG1 FLuc counter	ELG1-Luc inh	ELG1-Luc MMS	ELG1 5FU viab	ELG1 MMS viab	Cell viab unstim	FLuc enzyme
COC(=O)c1cc2oc(C)cc2n1CC(=O)Nc1cc(Cl)ccc1OC	·	?	-12.3%	·	·	·	·	·	·	·	·	·	·
COc1cccc2oc(-c3ccccc3)cc(=O)c12	·	-9.4%	?	·	·	·	·	·	·	·	·	?	·
Cc1cc(C)nc(NC(=O)CCCC(=O)O)c1	-3.3	3.2%	4.8%	8.7%	11.1%	-6.2%	·	·	·	·	·	·	·
OCCCNc1ncnc2scc(-c3ccc(Cl)cc3)c12	-19.9	?	20.6µM*	-33.6%	?	4.61µM*	·	5.6µM*	15.8µM*	-0.5%	5.2%	?	·
O=C(Nc1cccc(NC(=O)c2cccc([N+](=O)[O-])c2)n1)c1cccc([N+](=O)[O-])c1	17.1	-4.7%	-4.1%	7.7%	10.6%	2.06µM*	·	?	6.5%	-4.0%	?	?	·
CN(CCCC(=O)Nc1ccncc1)S(=O)(=O)c1ccc(Cl)cc1	-11.9	16.4µM*	23.1µM*	-1.9%	-2.1%	2.31µM*	17.8%	-17.2%	7.92µM*	-6.7%	7.92µM*	?	-6.0%
O=C(COc1ccc(C(=O)c2ccccc2)cc1)Nc1cccnc1	-17.8	5.17µM*	2.91µM*	?	-25.8%	1.03µM*	·	?	0.996µM*	-1.5%	0.996µM*	?	·
CC(C)Oc1ccc(CN2CCC2(C)C(=O)Nc2ccc(Cl)c(Cl)c2)cc1 (stereo not drawn)	2.6	?	?	?	0.0%	·	·	·	·	·	·	·	·
Cc1csc(CN(C)C(=O)CC2C(=O)NCCN2Cc2ccc(Cl)c(F)c2)n1 (stereo not drawn)	-1.2	-2.6%	-4.7%	-3.6%	8.5%	3.9%	·	·	·	·	·	·	·
COc1ccc(OC)c(CN2CCN(CC(=O)Nc3ccccc3C(=O)NC3CC3)CC2)c1	-2.2	-7.9%	-0.5%	0.7%	-1.3%	?	·	7.05µM*	?	?	?	?	·
COc1ccc(-c2nc3cnc(Oc4cccc(Cl)c4)nc3n(C[C@H]3CCCO3)c2=O)cc1	·	-12.3%	-8.5%	·	·	·	·	·	·	·	·	·	·
C[C@@H]1CN([C@@H](C)CO)C(=O)CCCn2nncc2CO[C@H]1CN(C)C(=O)c1ccc2ccn(C)c2c1	-5.6	9.4%	-1.2%	-3.7%	1.5%	·	·	·	·	·	·	·	·
Cn1ncc(Cl)c1C(=O)N1CCN(S(=O)(=O)c2ccc(Cl)s2)CC1	-5.7	-22.5%	-28.3%	-2.2%	-11.9%	-5.9%	·	·	·	·	·	·	·
C=C(C)CSc1nc2sc3c(c2c(=O)n1-c1ccccc1)CC(C(C)C)OC3 (stereo not drawn)	·	-21.4%	2.0%	·	·	·	·	·	·	·	·	·	·
CCOC(=O)C1CCN(c2cc3c(cc2NC(=O)c2ccccc2Br)n(C)c(=O)n3C)CC1	24.8	?	18.4µM*	-4.7%	-0.6%	9.2µM*	0.3%	7.92µM*	?	?	6.5%	-0.8%	0.5%
CCOc1cc(/C=N/Nc2cc(C)nc(-n3nc(C)cc3C)n2)ccc1O	112.7	2.59µM*	2.31µM*	5.8µM*	5.8µM*	2.59µM*	·	6.28µM*	?	?	?	?	·
CN(C)c1ccc(/C=C/c2cc(=O)[nH]c3ccccc23)cc1	·	-29.5%	-29.1%	·	·	·	·	·	·	·	·	·	·
COc1ccccc1N1CCN(C(=O)CCCN2C(=O)c3cccc4cccc(c34)C2=O)CC1	?	16.4µM*	29.1µM*	-9.9%	-15.9%	4.61µM*	·	7.91µM*	?	?	-4.1%	?	·
OCC[C@H]1C[C@H](O)[C@@H](O)[C@@]2(OCCCc3ccccc32)O1	20.8	8.7%	-2.0%	?	10.3%	8.3%	·	·	·	·	·	·	·

Bioassay records deposited in PubChem by National Center for Advancing Translational Sciences (NCATS).
